# TEAD-YAP block: TEAD-YAP interaction inhibition | 640,000 compounds, 1.4% hits | AID 1259422 | HEK-TIYL cells, TEAD-Gal4/YAP UAS-luciferase luminescence | inhibition, % at 9.12 µM; in the data active = inhibition above about 32%;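 note: 0% = median of test compound wells and 100% = reference inhibitor wells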
# FBW7 act: activators of human E3 ligase FBW7 | Q969H0 | AlphaScreen FBW7–phospho-cyclin E peptide binding, activator screen | normalized activity (activation), % at 26.1 µM | 650,000 compounds, 0.13% hits; in the data active = normalized activity above about 1.9%;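 note: purified mutant Fbw7 with reduced substrate affinity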
# Target sequence (Q969H0 whole entry, looked up): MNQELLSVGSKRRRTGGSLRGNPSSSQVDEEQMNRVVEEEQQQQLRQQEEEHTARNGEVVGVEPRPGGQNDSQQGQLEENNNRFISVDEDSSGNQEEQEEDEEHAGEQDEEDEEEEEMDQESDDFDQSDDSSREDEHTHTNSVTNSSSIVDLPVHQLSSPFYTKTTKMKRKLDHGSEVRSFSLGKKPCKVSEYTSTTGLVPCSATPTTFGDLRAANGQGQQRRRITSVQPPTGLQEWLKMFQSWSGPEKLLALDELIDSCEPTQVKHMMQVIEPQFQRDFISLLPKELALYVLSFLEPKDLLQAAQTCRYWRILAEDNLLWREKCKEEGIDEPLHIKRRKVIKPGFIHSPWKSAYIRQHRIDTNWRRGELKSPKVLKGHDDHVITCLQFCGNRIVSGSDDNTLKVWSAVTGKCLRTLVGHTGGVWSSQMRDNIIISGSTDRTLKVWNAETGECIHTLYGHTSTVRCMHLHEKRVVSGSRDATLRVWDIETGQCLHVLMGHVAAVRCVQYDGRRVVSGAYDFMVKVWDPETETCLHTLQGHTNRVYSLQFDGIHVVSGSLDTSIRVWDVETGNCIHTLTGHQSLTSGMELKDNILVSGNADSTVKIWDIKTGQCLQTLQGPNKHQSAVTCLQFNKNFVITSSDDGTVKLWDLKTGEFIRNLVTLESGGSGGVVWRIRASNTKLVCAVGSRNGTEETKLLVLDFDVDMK
# GPR151 ag: human GPR151 activation; PathHunter beta-arrestin GPR151 cells, luminescence; AID 1508602; 650,000 compounds, 1% hits; activation, % at 11.2 µM; in the data active = activation above about 4.9%;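 note: 0% = median of compound wells and 100% = cells with positive control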
# MITF primary: inhibitors of human MITF. 650,000 compounds, 0.91% hits. AlphaScreen MITF homodimerization, bead proximity signal. O75030. inhibition, % at 2.6 µM; in the data active = inhibition above about 50%;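 note: 0% = vehicle wells with protein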
# MITF inh conf: confirmation of human MITF inhibitors; shares compounds with MITF primary; AlphaScreen MITF homodimerization, biotin/His-MITF beads; inhibition, % at 2.6 µM; 4,700 compounds, 16% hits; AID 1259372;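 active = inhibition above a cutoff derived from the DMSO control wells, cut at about 28% in these data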;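 note: 0% = MITF dimer wells with DMSO only; inhibitors lower the bead chemiluminescence by keeping MITF from dimerizing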
# AlphaScreen DR: optically interferes with AlphaScreen signal in dose response; shares compounds with MITF primary; AlphaScreen optical interference counterscreen, cell-free; IC50, µM; 480 compounds, 6% hits; call rule not given here
# AS interf ctr: AlphaScreen optical interference, counter-screen; inhibition, % at 2.6 µM; LysRS AlphaScreen counterscreen, signal interference, triplicate; shares compounds with MITF primary; AID 1259376; 4,700 compounds, 7.6% hits;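 active = inhibition above a cutoff derived from the DMSO control wells, cut at about 30% in these data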
# * marks the source's active call; other numbers are inactive results; nt = no result given. Sampled rows, rich in hits. Any-hit rate of the full collection: about 3.4%.
SMILES,TEAD-YAP block,FBW7 act,GPR151 ag,MITF primary,MITF inh conf,AS interf ctr,others
COc1cc(C(=O)Nc2cccnc2)ccc1OCc1ccccc1Cl,-2,0,0,74*,-3,-2,
COc1ccc(C(N)c2ccncc2)cc1 (centres undefined),0,0,1,8,nt,nt,
CCN1/C(=C\C(C)=O)Sc2ccc3ccccc3c21,-1,0,-1,11,nt,nt,
N#C/C(=C(/O)COC(=O)c1cc2c(s1)CCC2)c1nc2ccccc2[nH]1,10,0,-1,87*,82*,3,AlphaScreen DR=>7.1
O=C(c1ccc(-c2ccccc2)cc1)N1CCN(Cc2cccnc2)CC1,-10,0,1,68*,19,15,
C=CCOC(=O)COc1ccc2c(=O)c(Oc3ccc(OC)cc3)coc2c1,7,0,0,75*,23,8,
CCN1CCN(CCCOc2ccc(C#N)cc2)CC1,18,0,-1,72*,12,18,
CCOc1ccc(Nc2c3c(nc4ccc(C)cc24)CCC3)cc1,13,0,-1,4,nt,nt,
COc1ccc([N+](=O)[O-])cc1NC(=O)c1ccc(F)cc1,-1,0,3,57*,-12,-11,
COc1ccc(C2CC(=O)C3=C(C2)NC(C)=C(C(=O)OC(C)C)C3c2ccccc2OC)cc1OC (centres undefined),1,1,-1,14,nt,nt,
CN(C)CCCCOc1ccc([N+](=O)[O-])cc1,5,0,1,77*,5,-1,
CCc1ccc(-c2nn(-c3cc(N4CCN(C)CC4)ccc3[N+](=O)[O-])c(=O)c3ccccc23)cc1,-6,0,0,11,nt,nt,
O=C1NC(SCc2ccc(F)cc2)=N/C1=C\c1ccc(-n2cncn2)cc1,3,0,0,2,nt,nt,
COc1ccc(OC)c(CN2CCC(N3CCCC(C)C3)CC2)c1 (centres undefined),1,0,2,51*,-6,4,
O=C(CN1CCN(c2ccccn2)CC1)N(Cc1ccccc1)Cc1ccccc1,-1,0,1,91*,10,13,
O=C(c1ccncc1)N1C2C=CC(C2)C1(C(F)(F)F)C(F)(F)F (centres undefined),0,0,0,68*,59*,-6,AlphaScreen DR=>6.5
COc1cc(OC)cc(C(=O)N2CCN(Cc3ccccc3C(F)(F)F)CC2)c1,2,0,2,62*,-3,-2,
CCOc1ccccc1N1C(=O)NC(=O)/C(=C/c2ccco2)C1=O,-3,-1,1,38,nt,nt,
O=C(Nc1ccc(Cl)cc1)c1cnc2ccccn12,-23,0,-1,17,nt,nt,
CCCCC[C@H](O)/C=C/[C@H]1C(=O)C[C@H](O)[C@@H]1CCCCCCCO,nt,nt,0,4,nt,nt,
COc1ccc(OC)c(CN2CCN(C3CCC(c4ccccc4)CC3)CC2)c1 (centres undefined),-4,0,0,54*,-2,10,
O=S(=O)(c1ccccc1C(F)(F)F)N1CCC(c2nc3ccccc3[nH]2)CC1,-9,-2,1,73*,78*,16,AlphaScreen DR=>6.5
COc1cc(/C=C2\N=C(c3ccc(F)cc3)OC2=O)ccc1OCc1ccccc1Cl,-2,0,1,73*,2,16,
CCC(CC)C(=O)Nc1sc(C(=O)OC)c(C)c1C(=O)OC,11,0,1,1,nt,nt,
O=[N+]([O-])c1ccccc1S(=O)(=O)N1CCN(C2CCCC2)CC1,3,0,1,11,nt,nt,
SMILES,TEAD-YAP block,FBW7 act,GPR151 ag,MITF primary,MITF inh conf,AS interf ctr,others
CCCS(=O)(=O)N1CCN(Cc2ccc(OC)c(OC)c2)CC1,3,0,1,53*,6,17,
O=C(Nc1nc(-c2ccccc2)cs1)c1ccc(S(=O)(=O)N2CCc3ccccc32)cc1,0,0,-2,0,nt,nt,
COC(=O)c1cccc(CC2(C)C(=O)Nc3ccc(OC)cc32)c1 (centres undefined),-7,0,1,-20,nt,nt,
Brc1ccc(CN2CCN(Cc3ccccc3)CC2)o1,1,0,0,55*,4,15,
Cc1ncn(-c2ccc(Nc3ncc4cccc(-c5cncnc5)c4n3)cc2)n1,-23,0,-2,6,nt,nt,
O=C(CN(c1cccc(C(F)(F)F)c1)S(=O)(=O)c1ccccc1)Nc1ccc(Cl)cc1Cl,0,0,1,-2,nt,nt,
O=C1N(c2ccccc2)C2CS(=O)(=O)CC2N1c1cccc([N+](=O)[O-])c1 (centres undefined),1,0,-2,15,nt,nt,
COc1ccc(CNC(C)c2ccc(-n3ccnc3)cc2)cc1F (centres undefined),0,0,1,66*,14,19,
CC(C)n1cnc2c(NC3CC3)nc(Nc3nccc4ccccc34)nc21,14,0,2,6,nt,nt,
CCOC(=O)c1c(NC(=O)c2cccs2)sc(C(=O)Nc2ccccc2OC)c1C,-2,0,0,3,nt,nt,
c1ccc(-c2ccccc2OCCOCCN2CCCC2)cc1,-1,0,0,21,nt,nt,
N#Cc1c(/N=C/c2ccccc2O)sc2c1CCC2,1,0,2,-5,nt,nt,
CCCCCCOC(=O)C1=C(C)NC(=O)NC1c1ccc(Cl)c(Cl)c1 (centres undefined),-6,0,-1,-1,nt,nt,
c1ccc2c(CN3CCN(C4C5CC6CC(C5)CC4C6)CC3)c[nH]c2c1 (centres undefined),2,0,0,65*,-6,2,
CN1C(=O)CCC12CCN(Cc1cnn(-c3ccccc3)c1)CC2,-3,0,0,-15,nt,nt,
CO[C@H]1[C@H](NC(=O)c2ccsc2)c2ccccc2C12CCN(Cc1ccn[nH]1)CC2,2,0,-2,-1,nt,nt,
Clc1ccc(CN2CCN(Cc3c[nH]c4ccccc34)CC2)cc1,-9,0,-1,75*,84*,9,AlphaScreen DR=>5.9
CCOc1ccccc1OCCOCCN1CC(C)OC(C)C1 (centres undefined),10,0,-2,53*,1,14,
CCOC(=O)c1cc2c(c(CSc3nc4ccccc4c(=O)n3CCc3ccccc3)c1)OCOC2,-5,0,1,69*,-11,-9,
OC(COCc1ccc(Cl)cc1)CN1CCN(CC2CCCO2)CC1 (centres undefined),-5,0,1,68*,8,12,
CC(O)CNCCCCOc1ccc2ccccc2c1Br (centres undefined),3,0,1,71*,53*,40*,
CCOC(=O)N1CCN(CC(=O)N2c3ccccc3Sc3ccccc32)CC1,-10,0,-1,53*,12,3,
O=C(NC(c1ccccc1)c1ccccc1)N1CCC(Cn2cnc3ccccc32)CC1,3,0,0,56*,5,12,
COc1ccc(CN2CCN(C(=O)c3cccc(Cl)c3)CC2)c(OC)c1,1,0,1,54*,5,16,
O=C(Nc1ccc2oc(-c3cccnc3)nc2c1)c1ncoc1-c1ccccc1Cl,-14,1,-2,21,nt,nt,
COc1ccc(OCC(O)CN2CCCC2)cc1 (centres undefined),-5,0,1,55*,6,7,

# Bioassay records from PubChem.
